From PubChem BioAssay (EPA / NIEHS)
Inconclusive results are not listed. Calls of active or inactive are those of the source. The calls were made as follows, unless noted: active = hit-call score of the fitted dose curve at least 0.9, where 1 is the maximum; inactive = score below 0.9.

Key:
[1] = ATG_Hpa5_TRANS: Attagene TRANS-FACTORIAL HepG2 Assay for human GAL4-Hpa5 Hepatocyte Transcription Factor Basal Promoter (AID 2282975; active = hit-call score of the fitted dose curve at least 0.9, where 1 is the maximum;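 also: hits are increases in reporter mRNA over DMSO baseline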); conditions: HepG2 Attagene GAL4-Hpa5 transcription reporter
Method in brief: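 Gain-of-signal versus DMSO is fitted for reporter mRNA quantified by RT-PCR and capillary electrophoresis after 24 h exposure. This endpoint is an internal background marker in transiently transfected HepG2 cells carrying GAL4-UAS reporter units.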

[2] = molecular target: Oxysterols receptor LXR-beta (Homo sapiens) (UniProt P55055); assay: ATG_LXRb_TRANS: Attagene TRANS-FACTORIAL HepG2 Assay for human Liver X Receptor beta (LXRb) (AID 2282981; active = hit-call score of the fitted dose curve at least 0.9, where 1 is the maximum); conditions: HepG2 Attagene TRANS GAL4-LXRb reporter, mRNA
Method in brief: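 Readout: fluorescent reporter mRNA fragments resolved by capillary electrophoresis after RT-PCR. System: transiently transfected human HepG2, exogenous LXRb-Gal4 chimera driving GAL4-UAS reporter, 24 h dosing. Activity fitted upward against DMSO baseline.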

[3] = molecular target: Hepatocyte nuclear factor 4-alpha (Homo sapiens) (UniProt P41235); assay: ATG_HNF4a_TRANS: Attagene TRANS-FACTORIAL HepG2 Assay for human Hepatocyte Nuclear Factor 4 alpha (HNF4a) (AID 2282982; active = hit-call score of the fitted dose curve at least 0.9, where 1 is the maximum); conditions: HepG2 HNF4a transactivation reporter, mRNA readout
Method in brief: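 Transient MRTU transfection of HepG2, 24 h dosing. Readout: reporter mRNA via RT-PCR + capillary electrophoresis, fluorescence; activity fit upward relative to DMSO control.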

[4] = ATG_M_32_TRANS: Attagene TRANS-FACTORIAL HepG2 Assay for M32 Transcription Factor (Internal Marker) (AID 2282984; active = hit-call score of the fitted dose curve at least 0.9, where 1 is the maximum); conditions: HepG2 Attagene TRANS M32 internal marker reporter
Method in brief: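 Read-out: fluorescent reporter cDNA fragments resolved by capillary electrophoresis after RT-PCR of total RNA. Transfected HepG2 cells were exposed to chemical for 24 h. Activity scored in the positive direction relative to DMSO.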

[5] = molecular target: Nuclear receptor subfamily 4 group A member 2 (Homo sapiens) (UniProt P43354); assay: ATG_NURR1_TRANS: Attagene TRANS-FACTORIAL HepG2 Assay for human Nuclear Receptor Related Protein 1 (NURR1) (AID 2282985; active = hit-call score of the fitted dose curve at least 0.9, where 1 is the maximum); conditions: HepG2 Attagene TRANS reporter, mRNA readout
Method in brief: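 Read-out: reporter mRNA induction by RT-PCR plus capillary electrophoresis with fluorescence detection, after 24 h dosing of transfected HepG2 cells. Exogenous NR-Gal4 chimera activity drives GAL4-UAS reporter; activity fitted upward versus DMSO.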

[6] = molecular target: Transcriptional activator Myb (Homo sapiens) (UniProt P10242); assay: ATG_Myb_CIS: Attagene CIS-FACTORIAL HepG2 Assay for human Myeloblastosis (Myb) Proto-Oncogene Transcription Factor (AID 2282986); conditions: HepG2 Attagene CIS-FACTORIAL Myb reporter transcription; actives raise or lower the signal
Method in brief: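 Transiently transfected HepG2 cells carrying a multiplexed cis-promoter reporter set report endogenous Myb activity after 24 h compound exposure. Reporter mRNA is read by RT-PCR with capillary electrophoresis of fluorescent products, fitted bidirectionally against DMSO.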

[7] = molecular target: Nuclear respiratory factor 1 (Homo sapiens) (UniProt Q16656); assay: ATG_NRF1_CIS: Attagene CIS-FACTORIAL HepG2 Assay for human Nuclear Respiratory Factor 1 (NRF1) Orphan Gene (AID 2282987); conditions: HepG2 NRF1 cis-element reporter, Attagene multiplex; actives raise or lower the signal
Method in brief: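 HepG2 cells transiently transfected with multiple cis-regulated reporter units, exposed 24 h. Reporter mRNAs measured by RT-PCR, fluorescent labelling, HpaI digestion and capillary electrophoresis; bidirectional fitting against DMSO.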

[8] = ATG_NFI_CIS: Attagene CIS-FACTORIAL HepG2 Assay for human Nuclear Factor I (NFI) (AID 2282989); conditions: HepG2 cis-regulatory reporter, NFI response element transcription; actives raise or lower the signal
Method in brief: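 Reporter transcription driven by endogenous transcription factors in HepG2 cells; 24 h treatment. Quantitation by labelled RT-PCR fragments on capillary electrophoresis, gain- or loss-of-signal relative to DMSO.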

[9] = molecular target: Myc proto-oncogene protein (Homo sapiens) (UniProt P01106); assay: ATG_Myc_CIS: Attagene CIS-FACTORIAL HepG2 Assay for human Myelocytomatosis (Myc) Proto-Oncogene Transcription Factor (AID 2282990); conditions: HepG2, Attagene cis-reporter transcription factor activity; actives raise or lower the signal
Method in brief: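 Transiently transfected HepG2 cells bearing cis-promoter reporter units for endogenous transcription factors; 24 h exposure. Reporter mRNA measured by RT-PCR, 6-FAM primer extension, HpaI cut and capillary electrophoresis; bidirectional fit relative to DMSO.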

[10] = ATG_NF_kB_CIS: Attagene CIS-FACTORIAL HepG2 Assay for human Nuclear Factor Kappa B (NF-kB) (AID 2282991); conditions: HepG2 Attagene cis-factorial NF-kB reporter mRNA; actives raise or lower the signal
Method in brief: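 HepG2 cells transfected with cis-promoter-driven reporter units, so endogenous transcription factor activity is measured. Reporter mRNA quantified 24 h after dosing by RT-PCR and capillary electrophoresis, with bidirectional fitting against DMSO.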

[11] = ATG_NRF2_ARE_CIS: Attagene CIS-FACTORIAL HepG2 Assay for human Nuclear Factor Erythroid 2 Related Factor 2 (NFR2) response to Antioxidant Response Elements (ARE) (AID 2282992); conditions: HepG2 Attagene ARE/NRF2 reporter, transcription factor activity; actives raise or lower the signal;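 as to AC50: reporter mRNA level measured by RT-PCR and capillary electrophoresis fluorescence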
Method in brief: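 Readout: reporter mRNA quantified by RT-PCR plus FAM-labelled primer extension, HpaI digestion and capillary electrophoresis, 24 h after dosing transfected HepG2 cells. Gain or loss of signal is fitted bidirectionally against DMSO baseline.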

[12] = ATG_Oct_MLP_CIS: Attagene CIS-FACTORIAL HepG2 Assay for human Octamer-Binding Transcription Factor (Oct) (AID 2282993); conditions: HepG2 Attagene cis-factorial Oct reporter, mRNA; actives raise or lower the signal
Method in brief: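 Transfected HepG2 cells, 24 h treatment. Reporter mRNA quantified by RT-PCR–capillary electrophoresis; bidirectional fitting against DMSO.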

[13] = molecular target: Cellular tumor antigen p53 (Homo sapiens) (UniProt P04637); assay: ATG_p53_CIS: Attagene CIS-FACTORIAL HepG2 Assay for human p53 Transcription Factor (AID 2282994); conditions: HepG2 p53 cis-element reporter, Attagene mRNA; actives raise or lower the signal
Method in brief: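 Read-out: reporter mRNA by RT-PCR plus capillary electrophoresis with fluorescence detection. Human HepG2 liver cells carried transfected multi-reporter cis-element constructs, dosed 24 h. Gain or loss of signal fitted bidirectionally against DMSO control.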

[14] = BSK_3C_TissueFactor: BioMAP Diversity Plus: 3C Assay for Tissue Factor Biomarker Activity (AID 2282997); conditions: BioMAP 3C HUVEC, tissue factor biomarker readout; actives raise or lower the signal
Method in brief: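 Tissue Factor measured by ELISA, 24 h after treatment of primary HUVEC in the BioMAP 3C setting.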

[15] = molecular target: Estrogen-related receptor gamma (Homo sapiens) (UniProt P62508); assay: ATG_ERRg_TRANS: Attagene TRANS-FACTORIAL HepG2 Assay for human Estrogen-Related Receptor gamma (ERRg) (AID 2282977; active = hit-call score of the fitted dose curve at least 0.9, where 1 is the maximum;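 also: hits increase reporter signal over DMSO so potencies reflect activators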); conditions: HepG2 Attagene TRANS reporter, ERRg transactivation
Method in brief: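 Exogenous NR-Gal4 chimera activity was assessed in HepG2 cells bearing transfected GAL4-UAS reporters. After 24 h dosing, total RNA underwent RT-PCR, fluorescent primer extension and HpaI digestion before capillary electrophoresis, with gain of signal scored against DMSO.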

[16] = molecular target: Glucocorticoid receptor (Homo sapiens) (UniProt P04150); assay: ATG_GR_TRANS: Attagene TRANS-FACTORIAL HepG2 Assay for human Glucocorticoid Receptor (GR) (AID 2282978; active = hit-call score of the fitted dose curve at least 0.9, where 1 is the maximum;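 also: activators score as hits since higher reporter transcript over DMSO is fitted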); conditions: HepG2 Attagene TRANS GR reporter, mRNA transcription
Method in brief: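 HepG2 cells transiently transfected with GAL4-UAS reporter units and exogenous GR-Gal4 chimera, dosed 24 h. Reporter mRNA by RT-PCR, FAM labeling, HpaI digest and capillary electrophoresis; gain-of-signal fit versus DMSO.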

[17] = molecular target: Oxysterols receptor LXR-alpha (Homo sapiens) (UniProt Q13133); assay: ATG_LXRa_TRANS: Attagene TRANS-FACTORIAL HepG2 Assay for human Liver X Receptor alpha (LXRa) (AID 2282980; active = hit-call score of the fitted dose curve at least 0.9, where 1 is the maximum); conditions: HepG2 Attagene TRANS reporter, LXRa transactivation
Method in brief: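 HepG2 cells transiently transfected with GAL4-UAS reporter units for chimeric NR-Gal4 proteins, exposed to chemicals for 24 h. Reporter mRNA quantified by RT-PCR and capillary electrophoresis; gain of signal fitted relative to DMSO.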

[18] = ATG_M_06_TRANS: Attagene TRANS-FACTORIAL HepG2 Assay for M06 Transcription Factor (Internal Marker) (AID 2282983; active = hit-call score of the fitted dose curve at least 0.9, where 1 is the maximum;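 also: reporter transcript level by RT-PCR then capillary electrophoresis fluorescence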); conditions: HepG2 Attagene TRANS M06 internal marker reporter
Method in brief: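 mRNA levels of a reporter transcript, quantified as FAM fluorescence on capillary electrophoresis, served as readout. HepG2 cells expressing exogenous GAL4-chimera reporter constructs were exposed for 24 h. Gain of signal over DMSO was evaluated.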

[19] = molecular target: Bile acid receptor (Homo sapiens) (UniProt Q96RI1); assay: ATG_FXR_TRANS: Attagene TRANS-FACTORIAL HepG2 Assay for Farnesoid X Receptor (FXR) (AID 2282979; active = hit-call score of the fitted dose curve at least 0.9, where 1 is the maximum;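 also: hits raise reporter mRNA above DMSO so AC50 marks FXR activation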); conditions: HepG2 Attagene TRANS FXR-GAL4 reporter transcription
Method in brief: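 HepG2 cells were transiently transfected with GAL4-UAS reporters driven by chimeric NR-Gal4 proteins and dosed for 24 h. Reporter mRNA was quantified by RT-PCR, fluorescent labelling, HpaI digestion and capillary electrophoresis, with gain of signal scored versus DMSO.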

[20] = ATG_GAL4_TRANS: Attagene TRANS-FACTORIAL HepG2 Assay for GAL4 (Internal Marker) (AID 2282976; active = hit-call score of the fitted dose curve at least 0.9, where 1 is the maximum); conditions: HepG2 Attagene TRANS GAL4 internal marker reporter
Method in brief: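 Background-control readout: GAL4-UAS reporter transcript in transiently transfected HepG2 cells after 24 h compound exposure. Measured by RT-PCR, 6-FAM primer extension, HpaI digest and capillary electrophoresis; gain-of-signal fit versus DMSO.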

Measured: AC50

Sequence of Cellular tumor antigen p53 (Homo sapiens) (P04637 whole entry, looked up): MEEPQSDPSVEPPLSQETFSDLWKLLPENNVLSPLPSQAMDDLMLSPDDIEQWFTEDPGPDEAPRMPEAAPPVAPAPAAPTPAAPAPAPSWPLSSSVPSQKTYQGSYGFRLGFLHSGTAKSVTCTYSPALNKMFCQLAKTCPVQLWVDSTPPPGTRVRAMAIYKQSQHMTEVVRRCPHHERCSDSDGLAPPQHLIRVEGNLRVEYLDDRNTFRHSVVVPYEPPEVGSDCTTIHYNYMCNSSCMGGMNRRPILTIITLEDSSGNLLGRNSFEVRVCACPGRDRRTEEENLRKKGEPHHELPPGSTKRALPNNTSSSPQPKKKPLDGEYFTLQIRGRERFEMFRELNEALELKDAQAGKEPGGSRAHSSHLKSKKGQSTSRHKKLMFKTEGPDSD
Sequence of Nuclear receptor subfamily 4 group A member 2 (Homo sapiens) (P43354 whole entry, looked up, the tested form may be a part): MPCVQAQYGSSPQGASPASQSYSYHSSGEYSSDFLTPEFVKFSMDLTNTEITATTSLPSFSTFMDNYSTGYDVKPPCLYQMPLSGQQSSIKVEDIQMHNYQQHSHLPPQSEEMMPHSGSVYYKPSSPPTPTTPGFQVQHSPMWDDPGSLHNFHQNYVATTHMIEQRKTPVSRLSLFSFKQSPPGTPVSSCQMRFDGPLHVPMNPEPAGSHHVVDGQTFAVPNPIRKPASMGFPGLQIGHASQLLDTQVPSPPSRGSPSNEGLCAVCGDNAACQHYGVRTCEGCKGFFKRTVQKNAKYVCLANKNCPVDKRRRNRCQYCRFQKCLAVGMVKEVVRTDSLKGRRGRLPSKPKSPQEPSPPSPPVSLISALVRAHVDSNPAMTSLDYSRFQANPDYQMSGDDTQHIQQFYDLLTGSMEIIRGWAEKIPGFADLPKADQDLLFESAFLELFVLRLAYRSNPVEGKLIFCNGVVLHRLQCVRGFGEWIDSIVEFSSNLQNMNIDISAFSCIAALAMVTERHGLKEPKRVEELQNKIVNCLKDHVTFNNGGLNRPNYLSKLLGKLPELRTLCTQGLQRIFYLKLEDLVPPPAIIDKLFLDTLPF
Sequence of Nuclear respiratory factor 1 (Homo sapiens) (Q16656 whole entry, looked up): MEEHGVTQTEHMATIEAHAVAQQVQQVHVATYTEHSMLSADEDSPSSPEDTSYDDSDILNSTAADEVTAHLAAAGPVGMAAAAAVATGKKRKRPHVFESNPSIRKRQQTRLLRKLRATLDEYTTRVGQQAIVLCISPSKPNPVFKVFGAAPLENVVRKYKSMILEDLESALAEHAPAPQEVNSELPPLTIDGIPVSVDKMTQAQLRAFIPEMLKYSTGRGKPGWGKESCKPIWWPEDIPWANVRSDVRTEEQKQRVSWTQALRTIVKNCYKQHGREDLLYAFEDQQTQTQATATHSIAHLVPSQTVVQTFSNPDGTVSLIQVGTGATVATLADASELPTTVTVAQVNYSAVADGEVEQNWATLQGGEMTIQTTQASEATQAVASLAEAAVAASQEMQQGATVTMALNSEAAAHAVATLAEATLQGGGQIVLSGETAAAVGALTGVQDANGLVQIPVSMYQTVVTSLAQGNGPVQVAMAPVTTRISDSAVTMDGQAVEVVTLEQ
Sequence of Estrogen-related receptor gamma (Homo sapiens) (P62508 whole entry, looked up, the tested form may be a part): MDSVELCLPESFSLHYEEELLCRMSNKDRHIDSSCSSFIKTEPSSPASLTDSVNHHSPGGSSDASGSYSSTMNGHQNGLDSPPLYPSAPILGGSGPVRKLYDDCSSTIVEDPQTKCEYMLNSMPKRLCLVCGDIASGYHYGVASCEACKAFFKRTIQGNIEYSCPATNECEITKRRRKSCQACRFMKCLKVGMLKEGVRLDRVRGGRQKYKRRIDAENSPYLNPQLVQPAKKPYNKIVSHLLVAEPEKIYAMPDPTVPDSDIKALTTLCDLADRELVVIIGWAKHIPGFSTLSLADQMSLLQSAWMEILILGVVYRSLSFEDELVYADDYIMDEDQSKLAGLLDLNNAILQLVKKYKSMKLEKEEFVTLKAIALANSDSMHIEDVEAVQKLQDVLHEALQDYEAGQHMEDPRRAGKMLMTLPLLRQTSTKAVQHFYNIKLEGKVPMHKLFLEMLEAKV
Sequence of Oxysterols receptor LXR-beta (Homo sapiens) (P55055 whole entry, looked up, the tested form may be a part): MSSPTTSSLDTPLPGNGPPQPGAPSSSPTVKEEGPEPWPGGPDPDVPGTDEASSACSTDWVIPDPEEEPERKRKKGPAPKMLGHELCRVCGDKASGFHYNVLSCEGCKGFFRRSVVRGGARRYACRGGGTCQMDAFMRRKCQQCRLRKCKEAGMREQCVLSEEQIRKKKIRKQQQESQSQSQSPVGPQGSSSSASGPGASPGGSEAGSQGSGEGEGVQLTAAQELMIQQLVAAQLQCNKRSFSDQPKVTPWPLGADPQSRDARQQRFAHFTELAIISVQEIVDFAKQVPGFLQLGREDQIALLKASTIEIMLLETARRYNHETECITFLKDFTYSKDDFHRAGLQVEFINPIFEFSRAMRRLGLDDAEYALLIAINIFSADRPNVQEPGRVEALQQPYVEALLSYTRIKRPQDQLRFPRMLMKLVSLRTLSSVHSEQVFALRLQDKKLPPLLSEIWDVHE
Sequence of Hepatocyte nuclear factor 4-alpha (Homo sapiens) (P41235 whole entry, looked up): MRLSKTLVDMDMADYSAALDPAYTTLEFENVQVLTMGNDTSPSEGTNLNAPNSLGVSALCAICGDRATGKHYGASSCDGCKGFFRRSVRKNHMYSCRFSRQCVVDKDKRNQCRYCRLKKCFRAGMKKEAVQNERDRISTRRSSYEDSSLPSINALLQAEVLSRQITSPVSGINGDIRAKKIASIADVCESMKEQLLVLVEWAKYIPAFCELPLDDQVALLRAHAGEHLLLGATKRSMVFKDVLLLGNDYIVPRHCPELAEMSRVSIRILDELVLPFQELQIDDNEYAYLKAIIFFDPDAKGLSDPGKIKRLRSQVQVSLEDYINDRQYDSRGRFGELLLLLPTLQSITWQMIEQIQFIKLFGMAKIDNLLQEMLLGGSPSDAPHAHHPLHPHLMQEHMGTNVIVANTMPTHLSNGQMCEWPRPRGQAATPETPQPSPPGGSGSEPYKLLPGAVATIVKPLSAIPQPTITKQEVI
Sequence of Glucocorticoid receptor (Homo sapiens) (P04150 whole entry, looked up, the tested form may be a part): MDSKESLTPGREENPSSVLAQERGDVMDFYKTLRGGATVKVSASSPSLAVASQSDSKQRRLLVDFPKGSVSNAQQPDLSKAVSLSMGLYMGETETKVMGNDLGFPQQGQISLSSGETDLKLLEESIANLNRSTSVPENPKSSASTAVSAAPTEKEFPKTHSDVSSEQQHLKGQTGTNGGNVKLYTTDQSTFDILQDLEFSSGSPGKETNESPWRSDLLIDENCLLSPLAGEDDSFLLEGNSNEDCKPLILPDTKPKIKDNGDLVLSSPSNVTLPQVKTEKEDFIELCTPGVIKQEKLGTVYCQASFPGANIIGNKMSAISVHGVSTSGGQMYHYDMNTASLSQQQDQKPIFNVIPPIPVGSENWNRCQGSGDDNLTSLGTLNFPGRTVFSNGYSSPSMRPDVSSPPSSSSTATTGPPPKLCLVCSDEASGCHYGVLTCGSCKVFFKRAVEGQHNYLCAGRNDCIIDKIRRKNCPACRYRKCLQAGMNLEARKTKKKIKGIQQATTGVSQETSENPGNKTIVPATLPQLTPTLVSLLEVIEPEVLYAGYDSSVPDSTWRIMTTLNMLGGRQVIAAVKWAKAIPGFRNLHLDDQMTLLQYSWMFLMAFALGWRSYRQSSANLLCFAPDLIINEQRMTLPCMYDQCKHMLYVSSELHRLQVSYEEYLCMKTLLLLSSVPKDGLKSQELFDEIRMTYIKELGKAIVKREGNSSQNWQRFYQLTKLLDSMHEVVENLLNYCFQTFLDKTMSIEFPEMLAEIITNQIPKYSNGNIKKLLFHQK
Sequence of Bile acid receptor (Homo sapiens) (Q96RI1 whole entry, looked up, the tested form may be a part): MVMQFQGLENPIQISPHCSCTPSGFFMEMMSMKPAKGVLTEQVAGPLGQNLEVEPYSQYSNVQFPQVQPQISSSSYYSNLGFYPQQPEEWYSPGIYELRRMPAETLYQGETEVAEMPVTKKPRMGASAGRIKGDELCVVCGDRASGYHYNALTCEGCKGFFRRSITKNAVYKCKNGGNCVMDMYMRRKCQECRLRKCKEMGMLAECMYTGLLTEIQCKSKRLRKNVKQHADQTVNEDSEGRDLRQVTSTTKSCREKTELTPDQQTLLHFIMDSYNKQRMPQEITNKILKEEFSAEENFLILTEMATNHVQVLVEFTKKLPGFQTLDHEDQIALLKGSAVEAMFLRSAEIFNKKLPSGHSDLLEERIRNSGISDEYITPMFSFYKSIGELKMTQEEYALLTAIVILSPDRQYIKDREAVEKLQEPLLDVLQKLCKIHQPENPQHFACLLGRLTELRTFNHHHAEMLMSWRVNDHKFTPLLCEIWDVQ
Sequence of Myc proto-oncogene protein (Homo sapiens) (P01106 whole entry, looked up): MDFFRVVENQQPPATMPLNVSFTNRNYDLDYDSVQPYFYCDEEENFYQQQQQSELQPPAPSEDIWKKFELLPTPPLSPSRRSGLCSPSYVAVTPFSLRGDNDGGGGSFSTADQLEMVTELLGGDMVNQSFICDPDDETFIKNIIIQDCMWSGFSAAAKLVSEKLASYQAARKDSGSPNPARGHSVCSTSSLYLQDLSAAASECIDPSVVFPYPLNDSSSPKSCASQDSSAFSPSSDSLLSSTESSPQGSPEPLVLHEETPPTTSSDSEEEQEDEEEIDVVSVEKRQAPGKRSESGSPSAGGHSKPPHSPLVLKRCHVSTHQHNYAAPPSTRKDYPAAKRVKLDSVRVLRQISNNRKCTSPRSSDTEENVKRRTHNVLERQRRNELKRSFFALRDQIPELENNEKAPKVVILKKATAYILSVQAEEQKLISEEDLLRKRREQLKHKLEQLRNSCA

CCN(CC)c1nc(C)cc(OP(=S)(OC)OC)n1
active: [5] 62.9 µM | [12] 8.94 µM
not listed: [15] | [16] | [17] | [18] | [19] | [20]
inactive: all other assays above

CC(C)N1C(=O)c2ccccc2NS1(=O)=O
active: [17] 50 µM | [2] 50 µM | [11] 33 µM
not listed: [1] | [3] | [5] | [9] | [19] | [20]
inactive: all other assays above

CC1(C)C(C(=O)OC(C#N)c2cccc(Oc3ccccc3)c2)C1(C)C (centres undefined)
active: [11] 0.913 µM
not listed: [1] | [9] | [16] | [17] | [20]
inactive: all other assays above

Cc1c(COC(=O)[C@@H]2[C@H](/C=C(\Cl)C(F)(F)F)C2(C)C)cccc1-c1ccccc1
not listed: [1] | [2] | [9] | [15] | [16] | [17] | [19]
inactive: all other assays above

CC1(C)C(C=C(Cl)Cl)C1C(=O)OC(C#N)c1cccc(Oc2ccccc2)c1 (centres undefined)
active: [11] 0.723 µM
not listed: [1] | [2] | [15] | [17] | [19]
inactive: all other assays above

COCC(=O)N(c1c(C)cccc1C)C(C)C(=O)OC (centres undefined)
active: [11] 50 µM
not listed: [1] | [3] | [5] | [10] | [16] | [17] | [18] | [20]
inactive: all other assays above

CCC(C)n1c(=O)[nH]c(C)c(Br)c1=O (centres undefined)
not listed: [1] | [4] | [16] | [17] | [18] | [20]
inactive: all other assays above

C=C(C)CN(CC)c1c([N+](=O)[O-])cc(C(F)(F)F)cc1[N+](=O)[O-]
active: [11] 4.69 µM
not listed: [1] | [2] | [3] | [4] | [9] | [15] | [17] | [19]
inactive: all other assays above
